Laboratory results as given in PubChem BioAssay (EPA / NIEHS).
Results filed as inconclusive are left out. Activity calls are given as the source filed them. The calls were made as follows: active = hit-call score of the fitted dose curve at least 0.9, where 1 is the maximum; inconclusive = response in the unintended direction; inactive = score below 0.9.

assay: ATG_XTT_Cytotoxicity: Cytotoxicity Assessment in the Attagene TRANS-FACTORIAL HepG2 Assay (AID 2283584)
Outline: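 HepG2 cells transiently transfected with GAL4-UAS multiple reporter units, dosed 24 h; cytotoxicity read by XTT as loss of signal versus DMSO baseline.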

Question: Which outcome does the source give for `COc1ccc(OC)c(C=O)c1` here?
Answer: inactive

Question: For `NC(=S)Nc1ccccc1`, which outcome is on record?
Answer: inactive

Question: Which outcome does the source give for `CC(C)(c1ccc(OCC2CO2)cc1)c1ccc(OCC2CO2)cc1` (stereo unspecified) here?
Answer: inactive

Question: For `CCOP(=S)(OCC)SCCS(=O)(=O)CC`, which outcome is on record?
Answer: inactive

Question: Which outcome does the source give for `CCc1ccccc1N` here?
Answer: inactive

Question: For `COP(=S)(OC)Oc1ccc(S(=O)(=O)N(C)C)cc1`, which outcome is on record?
Answer: inactive

Question: With `C[C@@H](Oc1ccc(Cl)cc1Cl)C(=O)O` as the compound, how does the outcome read?
Answer: inactive

Question: Which outcome does the source give for `CC(C)CCCCCCOC(=O)c1ccccc1C(=O)OCCCCCCC(C)C` here?
Answer: inactive

Question: Which outcome does the source give for `CC(=[OH+])/C=C(/C)[O-].CC(=[OH+])/C=C(/C)[O-].CC(=[OH+])/C=C(/C)[O-].[Fe]` here?
Answer: inactive

Question: With `C=CC#N` as the compound, how does the outcome read?
Answer: inactive

Question: For `CC1(C)CCC(Cc2ccc(Cl)cc2)C1(O)Cn1cncn1` (stereo unspecified), which outcome is on record?
Answer: inactive

Question: For `CC1(C)Cc2cccc(O)c2O1`, which outcome is on record?
Answer: inactive

Question: With `C=CC(=O)N(C)C` as the compound, how does the outcome read?
Answer: inactive

Question: With `CCc1ccccc1C` as the compound, how does the outcome read?
Answer: inactive

Question: With `O=C1C(Cl)=C(Cl)C(=O)c2ccccc21` as the compound, how does the outcome read?
Answer: inactive

Question: For `Cc1cc(Cl)ccc1O[C@H](C)C(=O)O`, which outcome is on record?
Answer: inactive

Question: With `O=C(c1ccccc1)C(Cl)Cl` as the compound, how does the outcome read?
Answer: inactive

Question: For `C(=NC1CCCCC1)=NC1CCCCC1`, which outcome is on record?
Answer: inactive

Question: With `C[C@H]1CCCC(=O)CCC/C=C/c2cc(O)cc(O)c2C(=O)O1` as the compound, how does the outcome read?
Answer: inactive

Question: With `Nc1ccc(Cl)cc1C(=O)c1ccccc1` as the compound, how does the outcome read?
Answer: inactive

Question: With `CC(=O)C=C(C)C` as the compound, how does the outcome read?
Answer: inactive

Question: Which outcome does the source give for `O=C/C=C/c1ccccc1` here?
Answer: inactive

Question: For `COS(=O)(=O)c1ccc(C)cc1`, which outcome is on record?
Answer: inactive

Question: For `CC(=[OH+])/C=C(/C)[O-].CC(=[OH+])/C=C(/C)[O-].CC(=[OH+])/C=C(/C)[O-].[Al]`, which outcome is on record?
Answer: inactive

Question: With `C=CCc1ccc(OC)cc1` as the compound, how does the outcome read?
Answer: inactive

Question: With `CCNc1nc(NC(C)(C)C)nc(SC)n1` as the compound, how does the outcome read?
Answer: inactive
